Source: PubChem
Sampled rows, rich in hits. Any-hit rate of the full collection: about 2%.
hERG WT inh – qHTS for Inhibitors of KCHN2 3.1: Wildtype qHTS; U2OS, BacMam KCNH2, thallium flux FluxOr; active compounds read low; activity change, % at 1.84 µM; 340,000 tested, 0.37% active; AID 720551, 2013;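 active = maximum activity change below -70%; inconclusive = maximum activity change between -70% and -50%; inactive = maximum activity change above -50%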
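U2OS cells transduced with wild-type KCNH2 virus are loaded with FluxOr dye for 45 min, and thallium flux is measured in kinetic reads before and after stimulation buffer. Rate constants are normalized to DMSO controls.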
KCNH2 3.1 inh – qHTS for Inhibitors of KCHN2 3.1: Mutant qHTS. activity change, % (tested at about 1.8 µM). U2OS KCNH2 3.1, thallium flux FluxOr; active compounds read low. 340,000 tested, 0.95% active;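 active = maximum activity change below -70%; inconclusive = maximum activity change from -70% to -50%; inactive = maximum activity change above -50%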;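 note: thallium influx rate constant from kinetic fluorescence after stimulation buffer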
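Channel expression came from 3.1 mutant virus (1.77 x 10^8 /mL) applied to suspended U2OS cells for 4 h. Flux was tracked with FluxOr dye plus Red40 quencher, and kinetic rate constants normalized to controls.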
CtBP-E1A inh – qHTS Assay for Inhibitors of the CtBP/E1A Interaction; AlphaScreen GST-E1A/His-CtBP binding, 1536-well; active compounds read low; AID 651724, 2012; 340,000 tested, 0.49% active; CtBP / adenovirus E1A interaction (AlphaScreen); activity change, % (no concentration beside the values)
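AlphaScreen with 125 nM GST-E1A and 125 nM His-CtBP (5X stocks) in Tris pH 8.0, 300 mM NaCl, BSA, Tween 20, TCEP. Compounds preincubated 2 h at 37 deg C, then glutathione donor/nickel acceptor beads added for 1 h at 37 deg C in dark.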
Six1-Eya2 blk – qHTS Assay for Inhibitors of the Six1/Eya2 Interaction; AlphaScreen GST-Six1/His-Eya2 binding, biochemical; active compounds read low; activity change, % (concentration not given with the values); 360,000 tested, 0.56% active
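AlphaScreen with GST-Six1 and His-Eya2 (5X mix: 250 nM and 500 nM), glutathione donor and nickel acceptor beads; buffer 50 mM Tris pH 8.0, 300 mM NaCl, 1 mM TCEP; 1 h at 37 C in the dark.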
JMJD2E inh – qHTS Assay for Inhibitors of Human Jumonji Domain Containing 2E (JMJD2E); Potency, µM (titrated, usually from 57.1 µM), for the others: at the highest dose activity change, negative = inhibition, most hits filed as inhibitors; JMJD2E catalytic domain, FDH-coupled NADH fluorescence (FDH is formaldehyde dehydrogenase); 230,000 tested, 1.6% active; active = well fitted inhibition curve with a large enough effect, not every such curve was filed as active; inconclusive = small, poorly fitted or top-dose-only effect, or another doubt; inactive = no such curve, though single readings can be large or run the other way;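 note: potency is the fitted concentration of half-maximal effect; 0% = wells with enzyme and -100% = buffer wells without enzyme; nearly all actives have a fitted effect of over 50% in size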
Target sequence (B2RXH2 1-337 limits assumed): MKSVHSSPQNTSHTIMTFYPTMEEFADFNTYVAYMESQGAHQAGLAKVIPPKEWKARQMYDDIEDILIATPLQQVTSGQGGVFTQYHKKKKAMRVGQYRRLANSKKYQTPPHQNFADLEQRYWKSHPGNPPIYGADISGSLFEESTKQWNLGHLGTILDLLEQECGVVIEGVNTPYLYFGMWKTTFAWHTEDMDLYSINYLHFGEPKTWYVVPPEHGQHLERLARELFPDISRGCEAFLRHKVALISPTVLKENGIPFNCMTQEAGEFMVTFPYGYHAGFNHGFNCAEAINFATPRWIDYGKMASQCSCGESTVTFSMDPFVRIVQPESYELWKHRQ
Starred values were filed as active, the others as inactive; i = inactive; ? = inconclusive; . = no result shown. Cut-off read from the data, not from the text of the source, unless noted: active = activity change below about -65%; inconclusive = mostly about -30% to -63%; inactive = weaker than that. Unless noted, % is set by controls: 0 for no effect and ±100 for the full control effect.

SMILES	hERG WT inh	KCNH2 3.1 inh	CtBP-E1A inh	Six1-Eya2 blk	JMJD2E inh
CCOC(=O)c1[nH]c2ccc(F)cc2c1NC(=O)CN1CCN(C/C=C/c2ccccc2)CC1	-90*	?	-22	?	?
Cc1nc(N)sc1-c1csc(Nc2ncccn2)n1	-7	9	-26	?	-11%
CCCN1CCC(N2CCN(c3cccc(C(F)(F)F)c3)CC2)CC1	-16	-97*	7	4	-7%
Cc1oc(-c2cc(F)ccc2F)nc1CN1CCCN(C(=O)c2ccco2)CC1	24	-31	3	-3	4%
CCCCCc1cc(=O)oc2c(C(CCN3CCCCC3)c3ccc4c(c3)OCO4)c(OC)cc(OC)c12 (stereo unspecified)	-80*	-42	?	-23	-9%
COCCSc1ccccc1C(=O)N1CCOCC1	-4	-86*	7	4	-3%
Cc1ccc(C(=O)NCc2ccc(N3CCN(C(=O)OC(C)(C)C)CC3)cc2)cc1	4	-117*	-2	0	-2%
NC(=O)CC(NC(=O)Cc1ccc(Cl)cc1)c1ccc(NCC2CC2)c([N+](=O)[O-])c1 (stereo unspecified)	-194*	-42	-3	0	-6%
COc1ccc2c(Cl)c(C(=O)N/N=C3\CCCC(=O)C3)sc2c1	-6	7	?	?	18µM*
O=C(NNS(=O)(=O)c1ccc(Br)cc1)NC1CCCCC1	-2	?	5	-5	0%
O=C(NCCC1CCCCN1S(=O)(=O)c1ccc(Cl)cc1)C(=O)NCc1ccncc1 (stereo unspecified)	-7	3	6	5	.
CN(C)c1ccc(CNCCC(Cc2ccccc2)c2ccco2)cc1 (stereo unspecified)	14	-49	?	-66*	-6%
COc1ccc(C(=O)N2CCN(c3ccc(C(C)=O)cc3)CC2)cc1S(=O)(=O)N1CCCC1	-1	-9	-1	-2	.
COc1cc(OC)c2c(-c3ccccc3)cc(=O)oc2c1C(CC(=O)N1CCN(c2ccccc2)CC1)c1ccc2c(c1)OCO2 (stereo unspecified)	.	.	.	.	-11%
O=C(Nc1ccccc1)c1ccc(NC(=O)C2CC2)cc1	-3	-6	2	0	.
Cc1ccc(-c2nnc(CSc3nnc(COc4ccccc4)n3-c3ccccc3)o2)cc1	1	-4	-5	-3	0%
Cc1cc(C)cc(NC(=S)N2CCC(NC(=O)C3CC3)CC2)c1	-95*	-11	-3	7	.
CCCOc1ccc(N2C(=O)CC(N3CCN(c4ccc([N+](=O)[O-])cc4)CC3)C2=O)cc1 (stereo unspecified)	-16	?	-10	-13	.
CCOC(=O)Cn1c(COc2ccccc2OC)[n+](C)c2ccccc21	-6	-6	.	20	.
CCC(C)c1ccc(NC(=O)Nc2cnccn2)cc1 (stereo unspecified)	-281*	-12	4	6	.
O=C(NCCS(=O)(=O)c1ccc(Br)cc1)c1ccc(F)cc1	-251*	16	1	-1	.
CN(C)CCCNC(=O)/C(=C\c1ccc(-c2ccc(Br)cc2)o1)NC(=O)c1ccccc1	-36	-117*	1	2	?
O=C(Oc1ccc([N+](=O)[O-])cc1)c1cc(-c2ccccc2)nc2ccccc12	3	0	0	7	0%
COc1ccc(Br)c(OC)c1C(=O)NC(=O)Nc1nc(C)cc(C)n1	6	8	10	-16	5%
Cc1ccc(NS(=O)(=O)c2c(C(=O)N3CCCC3)c(C)n(C)c2C)cc1	4	11	0	2	.
SMILES	hERG WT inh	KCNH2 3.1 inh	CtBP-E1A inh	Six1-Eya2 blk	JMJD2E inh
COCCCN(C(=S)Nc1ccc(OC)cc1)C(C)c1ccncc1 (stereo unspecified)	19	20	-5	-1	9%
Cc1ccc(-n2ncc3c(=O)n(CC(=O)Nc4cccc(Cl)c4)cnc32)cc1C	6	-83*	3	5	?
O=C(COC(=O)c1ccc(O)cc1)NCCC1=CCCCC1	2	-4	.	5	10%
C(=N\Nc1nc2ccccc2[nH]1)/c1cccc2cccnc12	0	0	.	-84*	25µM*
COc1cccc(/C=N/Nc2snc(SC)c2C#N)c1O	-1	-2	-76*	?	-25%
O=C1C=C(NCC2CCCO2)C2(CCCCC2)O1 (stereo unspecified)	-13	-79*	9	2	7%
CN(C)c1cccc(C(=O)NNC(=O)/C=C/c2cccs2)c1	-8	16	.	-2	.
COc1ccc(-c2c(C)[nH]n3c(=O)c(Cc4ccccc4)c(C)nc23)cc1	-10	-6	-71*	-67*	1%
Cc1nnc(SCC(=O)Nc2cccc(Cl)c2)n1CC1CCCO1 (stereo unspecified)	7	4	2	1	.
O=C(C=Cc1cccc(O)c1)c1ccccc1O	-3	-21	11	15	.
CCCCn1c(N)c(N(CCOC)C(=O)C2CCN(c3ncnc4sc(C)c(C)c34)CC2)c(=O)[nH]c1=O	-7	-13	-90*	2	.
Cc1ccc(-c2csc(N(CCCN(C)C)C(=O)c3ccco3)n2)cc1	7	-49	-16	-20	-3%
CCCCNC(=O)C1(C)CCCCN1C(=O)c1ccc(F)c(C)c1 (stereo unspecified)	.	.	25	23	.
CN(C(=O)COc1cc(=O)n(C)c2ccccc12)c1ccc(Cl)cc1	-6	10	1	3	-4%
CCN1CCN(c2ccc(S(=O)(=O)N3CCCCC3)cc2NC(=O)COc2ccc(F)cc2Cl)CC1	-1	-80*	-19	-17	.
Cc1ccc(C(=O)Nc2ccccc2C(=O)N2CCN(c3ccccc3)CC2)cc1	-2	1	-1	-1	.
O=C(NC(Cc1ccccc1)C(=O)O)/C(=C\c1ccc(Cl)cc1)NC(=O)c1ccccc1 (stereo unspecified)	-92*	-14	0	4	-1%
COc1ccc2c(c1)[C@H]1[C@H](CO2)[C@H](c2ccccc2)[C@]2(C)C(=O)Nc3ccc(Br)cc3C(=O)N12	-6	-86*	?	13	.
